Compound activity (PubChem BioAssay)
Sfp inh: inhibitors of Bacillus subtilis Sfp phosphopantetheinyl transferase | AID 1490 | Q9F4F7 | 3.5% of 310,000 active | Biochemical Sfp PPTase activity, qHTS | Potency, µM, for inactives: largest response in the series, negative = inhibition, hits mostly inhibitors;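 also: the enzyme is Sfp with the accession as filed and its product quenches rhodamine fluorescence; 0% = enzyme reaction without inhibitor and -100% = no enzyme wells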
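After 15 min at room temperature with compound, 15 nM Sfp received 5 uM rhodamine-CoA plus 12.5 uM BHQ-2-ybbR (50 mM Hepes pH 7.6, 10 mM MgCl2). Rate came from the fluorescence difference over 30 min, ex 525/em 598 nm.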
HP1b chromo inh: inhibitors of HP1-beta chromodomain binding to methylated histone tails; AlphaScreen HP1-beta / biotin-H3K9me3 peptide binding; Potency, µM (doses to about 114 µM), inactives show at the top dose activity change, negative = inhibition, most hits filed as inhibitors; 0.56% of 390,000 active; also: nearly all actives have a fitted effect of over 70% in size
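AlphaScreen: HP1-beta (50 nM) preformed 30 min with biotin-H3(1-18)K9me3 peptide (50 nM) in PBS pH 7.4, 0.01% Tween-20. Compound added for 30 min at RT, then streptavidin donor/nickel chelate acceptor beads (10 ug/mL) for 30 min.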
JMJD2A Tudor: blocks the human JMJD2A Tudor domain; AlphaScreen JMJD2A-Tudor / H3K4me3 peptide binding; Potency, µM (titrated, usually from 114 µM), for the others: at the top dose activity change, negative = inhibition, most hits filed as inhibitors; 4.4% of 390,000 active; also: % is scaled to controls: 0 for no effect and ±100 for the full control effect; nearly all actives have a fitted effect of over 50% in size
BAZ2B block: inhibitors of human BAZ2B bromodomain | Q9UIF8 | AlphaScreen BAZ2B-H3K14Ac peptide displacement | Potency, µM (series often up to 114 µM), for the others: top-dose activity change, negative = inhibition, most hits filed as inhibitors | 4.4% of 360,000 active | AID 504333; also: % is scaled to controls: 0 for no effect and ±100 for the full control effect; nearly all actives have a fitted effect of over 60% in size
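BAZ2B (50 nM) with biotin-H3(5-23)K14Ac peptide (50 nM) in PBS pH 7.4, 0.01% Tween-20, preformed 30 min, then compound 30 min at room temperature; top concentration 110uM. AlphaScreen streptavidin donor/nickel chelate acceptor beads (10 ug/mL final), 20 min dark, signal read.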
G9a block: G9a (human) methyltransferase inhibition; 8.8% of 350,000 active; Potency, µM (doses to about 102 µM), for inactives: top-dose activity, negative = inhibition, actives largely listed as inhibitors; Q96KQ7; G9a H3K9 monomethylation, AlphaScreen, 2 h; also: % is scaled to controls: 0 for no effect and ±100 for the full control effect; nearly all actives have a fitted effect of over 75% in size
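Using a bead-based AlphaScreen, monomethylated H3K9 product from 2 h room-temperature reactions (G9a 20 nM, peptide 500 nM, SAM 20 uM) was detected with 0.5 ug/mL rabbit anti-H3K9me1 antibody.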
L3MBTL1 inh-1: inhibitors of human L3MBTL1; 0.66% of 230,000 active; AID 485360; Q9Y468; Potency, µM (top dose mostly 57.1 µM), for the others: at the highest dose activity, negative = inhibition, hits mostly inhibitors; AlphaScreen L3MBTL1–H3K9me1 peptide binding; also: % is scaled to controls: 0 for no effect and ±100 for the full control effect; nearly all actives have a fitted effect of over 60% in size
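AlphaScreen proximity signal between nickel-chelate acceptor and streptavidin donor beads (final 10 ug/mL) reports binding of 50 nM L3MBTL1 to 75 nM biotin-H3 K9me1 peptide; complex incubated with compounds 30 min at room temperature; cefsulodin titration as control.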
L3MBTL1 inh-2: blocks human L3MBTL1 methyl-lysine binding | shares compounds with L3MBTL1 inh-1 | L3MBTL1 methyl-lysine binding inhibition, biochemical qHTS | Potency, µM, actives largely listed as inhibitors | 91% of 500 active | AID 540279; also: nearly all actives have a fitted effect of over 70% in size
AlphaScreen ctr2: interferes with AlphaScreen signal in L3MBTL1 counterscreen; shares compounds with L3MBTL1 inh-1; AlphaScreen counterscreen, signal inhibition; Potency, µM (top dose mostly 57.1 µM), without a hit: at the top dose activity change, negative = inhibition, most hits filed as inhibitors; 500 tested, under 10 active; AID 602224; also: 0% is about no effect
Active calls of the source: *; ? = inconclusive; . = not tested or not shown; [ ] = remark or other dose. In the library only some 12% were active in any assay of this set; here they are far more common. Calls follow the shape of the dose curve; as a rule, active = well fitted curve in the direction sought with a large enough effect; inconclusive = small, poorly fitted or top-dose-only effect, or another doubt; inactive = no such curve, though single readings can be large; an effect the other way counts as inactive or inconclusive. Potency is read from the fitted curve at half-maximal effect.

SMILES | Sfp inh | HP1b chromo inh | JMJD2A Tudor | BAZ2B block | G9a block | L3MBTL1 inh-1 | L3MBTL1 inh-2 | AlphaScreen ctr2
O=c1cc(CN2CCCc3ccccc32)nc2sccn12 | -25.7% | 21.1% | -21.8% | -14.2% | ? | 2.8% | . | .
Cc1ccc(NC(=O)CN2C(=O)N/C(=C\c3cccn3-c3cccc(C(=O)O)c3)C2=O)cc1 | 39.8µM* | 70.8µM* | 22.4µM* | 10µM* | 8.91µM* | 10µM* | 2.12* | 6.3%
N#CC(C#N)=Cc1cccn1-c1ccc(C(=O)O)cc1 | 23.2% | ? | ? | 20µM* | 11.2µM* | 2µM* | 2.99* | 15.9%
c1ccc(-c2ccc(-c3ccccc3)[nH]2)cc1 | . | -12.8%[57 µM] | ? | . | . | . | . | .
CCCN1C(=O)/C(=C2\SC(=S)N(c3c(C)n(C)n(-c4ccccc4)c3=O)C2=O)c2ccccc21 | -14.5% | 28.4% | 3.9% | -5.3% | . | . | . | .
CC(=O)c1ccccc1NS(=O)(=O)c1cccc2nsnc12 | 1.8% | ? | ? | 50.1µM* | 50.1µM* | 31.6µM* | 26.7* | 7.0%
O=C1Cc2cc(S(=O)(=O)N3CCCCC3)cc3c2N1CCC3 | . | 26.7% | -1.9% | -1.4% | -0.9%[59 µM] | . | . | .
O=C(Nc1ccccc1C(F)(F)F)c1noc2c1CCCC2 | . | 58.6% | 17.7% | 22.0% | 26.4%[59 µM] | . | . | .
CCc1nnc(NS(=O)(=O)c2ccc(NS(=O)(=O)c3ccccc3[N+](=O)[O-])cc2)s1 | -8.6% | 20.3% | -4.0% | -6.6% | ? | . | . | .
O=C(C[C@H]1C/C=C\CCCC(=O)OC[C@H]2CCCN2C1=O)NCCO | . | 22.7% | -15.5% | . | . | -1.4% | . | .
CCCc1cc(=O)[nH]c(SCC(=O)Nc2sc(C(N)=O)c(C)c2C(=O)OCCOC)n1 | . | 26.4% | -6.5% | 14.4% | 10.3%[12.7 µM] | 0.8% | . | .
CCN1CCN(c2ccc(NC(=O)c3ccc(Br)o3)cc2)CC1 | 15.8% | 23.0% | -11.0% | -19.5% | -2.1% | . | . | .
O=C1/C(=C/c2ccc(O)cc2)SC(=S)N1Cc1cccnc1 | -5.4% | 10.4% | -5.4% | -0.9% | -44.8%[59 µM] | -7.2% | . | .
CCCCS(=O)(=O)c1oc(-c2ccc(F)cc2)nc1S(=O)(=O)c1ccc(C)cc1 | . | 24.0% | -12.5% | -1.0% | -2.3%[59 µM] | . | . | .
Cc1ccc(NC(=O)CN2C(=O)N/C(=C/c3cc(C)n(-c4cccc(C(=O)O)c4)c3C)C2=O)cc1 | ? | ? | ? | 22.4µM* | 12.6µM* | 25.1µM* | 16.8* | -13.4%
Cc1ccc(NC(=O)C2CC(=O)N(c3ccc4c(c3)OCCO4)C2)nc1 (stereo not drawn) | . | 11.1% | -10.3% | -38.5% | -37.8% | -11.2% | . | .
N#C/C(=C/c1cccn1-c1cccc(C(=O)O)c1)c1ccc(Cl)cc1 | 9.1% | ? | 8.91µM* | 44.7µM* | ? | 25.1µM* | 23.8* | ?
CCOc1ccc(OCCCC(=O)N2CCN(S(=O)(=O)c3ccc(Cl)cc3)CC2)cc1 | . | ? | 17.8µM* | 44.7µM* | 2.82µM* | 31.6µM* | 26.7* | -0.2%
Cn1c(N)c(C(=O)COC(=O)c2cc(-c3ccco3)nc3ccccc23)c(=O)n(Cc2ccccc2)c1=O | 44.7µM* | . | . | ? | 7.94µM* | 31.6µM* | 3.77* | 11.1%
Cc1cc(C)n2c(SC/C(O)=C(\C#N)c3nc4ccccc4[nH]3)nnc2n1 | ? | 28.3% | ? | ? | 4.5% | 15.8µM* | 5.97* | -19.8%
Cc1ccc(CN2C(=O)N/C(=C\c3cccn3-c3cccc(C(=O)O)c3)C2=O)cc1 | 50.1µM* | ? | 44.7µM* | 35.5µM* | 15.8µM* | 2.51µM* | 2.67* | -20.3%
C[C@@](N)(Cc1ccc(O)cc1)C(=O)O | -2.1% | . | . | . | . | . | . | .
